Laboratory results published in PubChem BioAssay (EPA / NIEHS).
Active and inactive are the calls of the source. Rule for the calls: active = hit-call score of the fitted dose curve at least 0.9, where 1 is the maximum; inactive = score below 0.9.

Experiments:
Settings in all cases: mRNA level, 48 h; actives raise or lower the signal
[1] = read-out: Interleukin 6 Receptor (IL6R), IL6R (gene 3570); assay: LTEA_HepaRG_IL6R: Life Technologies and Expression Analysis (LTEA) Assay for Interleukin 6 Receptor (IL6R) using HepaRG (AID 2283510)
In short: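 Readout is IL6R transcript level by TaqMan qRT-PCR, normalized to three housekeeping genes and fitted bidirectionally against 0.5% DMSO controls. Human HepaRG cells received chemicals for 48 h in serum-free induction medium, highest concentration 100 uM.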

[2] = read-out: Potassium channel subfamily K member 1 (KCNK1), KCNK1 (gene 3775); assay: LTEA_HepaRG_KCNK1: Life Technologies and Expression Analysis (LTEA) Assay for Potassium channel subfamily K member 1 (KCNK1) using HepaRG (AID 2283511)
In short: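 Gain or loss of KCNK1 mRNA is the read-out, quantified by qRT-PCR against three housekeeping genes after 48 h chemical treatment of human HepaRG liver cells. Concentrations ran from 100 uM downward in half-log steps, vehicle 0.5% DMSO.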

[3] = read-out: Keratin 19 (KRT19), KRT19 (gene 3880); assay: LTEA_HepaRG_KRT19: Life Technologies and Expression Analysis (LTEA) Assay for Keratin 19 (KRT19) using HepaRG (AID 2283512)
In short: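 KRT19 transcript levels, measured by Fluidigm qRT-PCR against three housekeeping genes, are fitted for gain or loss of signal relative to DMSO. Human HepaRG cells receive test chemicals (top 100 uM, half-log steps, 0.5% DMSO) for 48 hours.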

[4] = read-out: JUN Transcription Factor, JUN (gene 3725); assay: LTEA_HepaRG_JUN: Life Technologies and Expression Analysis (LTEA) Assay for JUN Transcription Factor using HepaRG (AID 2283513)
In short: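 Cells plated 48 h, medium switched to serum-free induction medium, then dosed 48 h (100 uM top, half-log dilutions, 0.5% DMSO). RNA isolated; JUN measured by qRT-PCR against three housekeeping genes; gain or loss fitted relative to DMSO.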

[5] = read-out: Lipase C (LIPC), LIPC (gene 3990); assay: LTEA_HepaRG_LIPC: Life Technologies and Expression Analysis (LTEA) Assay for Lipase C (LIPC) using HepaRG (AID 2283514)
In short: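 Read-out is LIPC transcript level by TaqMan qRT-PCR, normalized to three housekeeping genes, after 48 h chemical treatment of human HepaRG liver cells. Curves span eight concentrations topping at 100 uM; activity in either direction scored relative to 0.5% DMSO.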

[6] = read-out: Lipoprotein lipase (LPL), LPL (gene 4023); assay: LTEA_HepaRG_LPL: Life Technologies and Expression Analysis (LTEA) Assay for Lipoprotein lipase (LPL) using HepaRG (AID 2283515)
In short: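 Read-out is LPL transcript level by qRT-PCR, normalized to three housekeeping genes and fitted bidirectionally against the DMSO control. Human HepaRG cells received chemicals for 48 h at up to 100 uM.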

[7] = read-out: MicroRNA 122 (MIR122), gene 406906; assay: LTEA_HepaRG_MIR122: Life Technologies and Expression Analysis (LTEA) Assay for MicroRNA 122 (MIR122) using HepaRG (AID 2283516); note: the transcript read is the microRNA miR-122
In short: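 HepaRG plated 48 h, switched to serum-free induction medium, then treated in duplicate for 48 h (100 uM top, half-log steps, 0.5% DMSO vehicle). RNA isolated, qRT-PCR performed, concentration-response fitted both directions relative to DMSO.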

[8] = read-out: matrix metalloproteinase-10 (MMP10), MMP10 (gene 4319); assay: LTEA_HepaRG_MMP10: Life Technologies and Expression Analysis (LTEA) Assay for matrix metalloproteinase-10 (MMP10) using HepaRG (AID 2283517)
In short: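 Gain or loss of MMP10 mRNA is fitted relative to the 0.5% DMSO vehicle. The human hepatic line HepaRG receives a 48-hour serum-free exposure, in duplicate, with a maximum concentration of 100 uM.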

[9] = read-out: MYC, MYC (gene 4609); assay: LTEA_HepaRG_MYC: Life Technologies and Expression Analysis (LTEA) Assay for MYC using HepaRG (AID 2283518)
In short: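 HepaRG, ~100,000 cells/well, collagen I; 48 h plating; serum-free induction medium; 48 h dosing, duplicate, 100 uM top, half-log, 0.5% DMSO; total RNA → qRT-PCR MYC; gain/loss fit vs DMSO.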

[10] = read-out: matrix metalloproteinase-3 (MMP3), MMP3 (gene 4314); assay: LTEA_HepaRG_MMP3: Life Technologies and Expression Analysis (LTEA) Assay for matrix metalloproteinase-3 (MMP3) using HepaRG (AID 2283519)
In short: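 HepaRG, human; 48 h dosing, 8 conc. (max 100 uM, half-log), duplicate, 0.5% DMSO. Readout: MMP3 transcript by Fluidigm TaqMan qRT-PCR, ACTB/GAPDH/POLR2A-normalised. Gain or loss fitted vs DMSO.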

[11] = read-out: Paternally Expressed 10 (PEG10), PEG10 (gene 23089); assay: LTEA_HepaRG_PEG10: Life Technologies and Expression Analysis (LTEA) Assay for Paternally Expressed 10 (PEG10) using HepaRG (AID 2283520)
In short: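 HepaRG, 48 h post-plating → serum-free induction medium → 48 h chemical exposure (duplicate, 8-pt, max 100 uM, half-log, 0.5% DMSO) → lysis in RLT → TaqMan qRT-PCR for PEG10, ACTB/GAPDH/POLR2A normalisation.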

[12] = read-out: Protein phosphatase 2A (PPP2R4), PTPA (gene 5524); assay: LTEA_HepaRG_PPP2R4: Life Technologies and Expression Analysis (LTEA) Assay for Protein phosphatase 2A (PPP2R4) using HepaRG (AID 2283522)
In short: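 Readout is PPP2R4 transcript level by microfluidic qRT-PCR after 48 h chemical treatment of human HepaRG liver cells. Concentrations spanned 100 uM downward in half-log steps; gain or loss of signal was fitted relative to DMSO.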

[13] = read-out: Phosphatase and tensin (PTEN), PTEN (gene 5728); assay: LTEA_HepaRG_PTEN: Life Technologies and Expression Analysis (LTEA) Assay for Phosphatase and tensin (PTEN) using HepaRG (AID 2283523)
In short: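 Read-out is PTEN transcript level by multiplexed TaqMan qRT-PCR after 48 h chemical treatment of human HepaRG cultures in serum-free induction medium. Concentrations spanned 100 uM downward in half-log steps, 0.5% DMSO throughout; activity fitted in both directions against vehicle.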

[14] = read-out: solute carrier (SLC22A1), SLC22A1 (gene 6580); assay: LTEA_HepaRG_SLC22A1: Life Technologies and Expression Analysis (LTEA) Assay for solute carrier (SLC22A1) using HepaRG (AID 2283524)
In short: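 HepaRG (human liver line), 48 h dosing in serum-free induction medium; 8 conc., half-log down from 100 uM, 0.5% DMSO vehicle, duplicates. Endpoint: SLC22A1 mRNA, qRT-PCR, housekeeping-normalized; gain/loss fit vs DMSO.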

[15] = read-out: Pyruvate Dehydrogenase Kinase 4 (PDK4), PDK4 (gene 5166); assay: LTEA_HepaRG_PDK4: Life Technologies and Expression Analysis (LTEA) Assay for Pyruvate Dehydrogenase Kinase 4 (PDK4) using HepaRG (AID 2283525)
In short: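 In this multiplexed human HepaRG expression assay, cells are treated 48 h with test chemicals across an eight-point range starting at 100 uM. PDK4 mRNA changes, normalized to ACTB/GAPDH/POLR2A, are fitted in both directions relative to vehicle.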

[16] = read-out: NAD(P)H dehydrogenase [quinone] 1 (NQO1), NQO1 (gene 1728); assay: LTEA_HepaRG_NQO1: Life Technologies and Expression Analysis (LTEA) Assay for NAD(P)H dehydrogenase [quinone] 1 (NQO1) using HepaRG (AID 2283526)
In short: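 HepaRG, 48 h post-plating → serum-free induction medium → test chemical 48 h (duplicate, 100 uM top, half-log x8, 0.5% DMSO) → RNA isolation → qRT-PCR, ACTB/GAPDH/POLR2A normalization; bidirectional curve fit vs DMSO baseline.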

[17] = read-out: Nuclear factor erythroid 2-related factor 2 (Homo sapiens) (UniProt Q16236); assay: LTEA_HepaRG_NFE2L2: Life Technologies and Expression Analysis (LTEA) Assay for Nuclear factor erythroid 2-related factor 2 (NFE2L2) Transcription Factor using HepaRG (AID 2283527)
In short: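 Transcript level of NFE2L2 is the read-out, measured by microfluidic TaqMan qRT-PCR and normalized to three housekeeping genes. Human HepaRG cultures received test chemical for 48 h at up to 100 uM in half-log steps. Gain or loss of signal is fitted relative to 0.5% DMSO.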

[18] = read-out: succinate dehydrogenase complex iron sulfur subunit B (SDHB), SDHB (gene 6390); assay: LTEA_HepaRG_SDHB: Life Technologies and Expression Analysis (LTEA) Assay for succinate dehydrogenase complex iron sulfur subunit B (SDHB) using HepaRG (AID 2283528)
In short: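 HepaRG, 48 h exposure, 8-pt half-log series from 100 uM in 0.5% DMSO, duplicates. Readout: SDHB mRNA by Fluidigm qRT-PCR vs housekeeping genes; bidirectional fit relative to DMSO.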

[19] = read-out: Signal transducer and activator of transcription 3 (Homo sapiens) (UniProt P40763); assay: LTEA_HepaRG_STAT3: Life Technologies and Expression Analysis (LTEA) Assay for Signal transducer and activator of transcription (STAT3) using HepaRG (AID 2283529)
In short: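 Read-out is STAT3 mRNA level by qRT-PCR, normalized to three housekeeping genes, in human HepaRG liver cells treated for 48 h. Concentrations ran from 100 uM downward in half-log steps; curves were fitted for gain or loss relative to 0.5% DMSO.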

[20] = read-out: solute carrier (SLCO1B1), SLCO1B1 (gene 10599); assay: LTEA_HepaRG_SLCO1B1: Life Technologies and Expression Analysis (LTEA) Assay for solute carrier (SLCO1B1) using HepaRG (AID 2283530)
In short: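 HepaRG, serum-free induction medium, 48 h dosing, 8-pt half-log from 100 uM, 0.5% DMSO vehicle, duplicates. Readout: SLCO1B1 mRNA, qRT-PCR, ACTB/GAPDH/POLR2A normalization; up or down fit vs DMSO.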

Measured: AC50

Sequence of Nuclear factor erythroid 2-related factor 2 (Homo sapiens) (Q16236 whole entry, looked up): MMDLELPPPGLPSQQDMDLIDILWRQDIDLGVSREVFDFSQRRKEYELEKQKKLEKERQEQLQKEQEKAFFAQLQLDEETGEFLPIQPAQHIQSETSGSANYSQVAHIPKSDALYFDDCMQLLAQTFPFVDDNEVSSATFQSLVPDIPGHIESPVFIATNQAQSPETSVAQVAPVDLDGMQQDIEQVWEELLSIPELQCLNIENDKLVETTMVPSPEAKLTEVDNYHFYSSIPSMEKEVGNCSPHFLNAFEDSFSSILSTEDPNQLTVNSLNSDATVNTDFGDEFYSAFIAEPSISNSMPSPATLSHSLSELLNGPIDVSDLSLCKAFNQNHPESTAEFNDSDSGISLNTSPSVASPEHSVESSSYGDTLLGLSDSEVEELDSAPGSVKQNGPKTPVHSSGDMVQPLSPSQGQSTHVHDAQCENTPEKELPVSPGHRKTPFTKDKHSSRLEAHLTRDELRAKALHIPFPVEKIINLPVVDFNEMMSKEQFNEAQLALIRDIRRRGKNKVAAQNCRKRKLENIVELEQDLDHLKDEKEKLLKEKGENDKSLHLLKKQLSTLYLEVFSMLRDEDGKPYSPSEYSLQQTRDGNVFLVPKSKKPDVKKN
Sequence of Signal transducer and activator of transcription 3 (Homo sapiens) (P40763 whole entry, looked up): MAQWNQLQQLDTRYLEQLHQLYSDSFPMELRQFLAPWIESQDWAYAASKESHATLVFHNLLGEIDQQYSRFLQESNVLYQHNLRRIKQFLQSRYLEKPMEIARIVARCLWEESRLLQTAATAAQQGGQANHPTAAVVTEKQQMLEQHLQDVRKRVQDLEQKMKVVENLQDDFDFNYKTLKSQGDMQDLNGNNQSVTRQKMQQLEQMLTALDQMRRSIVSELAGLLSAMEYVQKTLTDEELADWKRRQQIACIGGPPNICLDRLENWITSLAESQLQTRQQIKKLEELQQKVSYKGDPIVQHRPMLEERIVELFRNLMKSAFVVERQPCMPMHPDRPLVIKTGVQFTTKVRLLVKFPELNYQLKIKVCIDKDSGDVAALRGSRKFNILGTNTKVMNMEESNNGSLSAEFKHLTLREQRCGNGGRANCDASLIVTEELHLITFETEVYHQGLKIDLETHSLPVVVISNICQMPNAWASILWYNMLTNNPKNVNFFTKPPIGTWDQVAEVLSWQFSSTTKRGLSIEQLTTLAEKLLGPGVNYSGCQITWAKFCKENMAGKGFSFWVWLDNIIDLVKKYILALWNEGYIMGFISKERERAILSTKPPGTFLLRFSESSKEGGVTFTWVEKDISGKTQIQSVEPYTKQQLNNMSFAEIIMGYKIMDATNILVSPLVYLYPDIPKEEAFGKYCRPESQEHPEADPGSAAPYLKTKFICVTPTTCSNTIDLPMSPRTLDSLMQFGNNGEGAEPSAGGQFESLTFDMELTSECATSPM

CCOc1ccc(C(C)(C)COCc2cccc(Oc3ccccc3)c2)cc1
inactive: all assays above

CCC1(c2ccccc2)C(=O)N=C(O)NC1=O (configuration not stated)
not listed: [3]
inactive: all other assays above

CC(C)(C)OOC(C)(C)C
not listed: [3]
inactive: all other assays above

CCN(CC)c1ccccc1
not listed: [3]
inactive: all other assays above

CCOS(=O)(=O)OCC
inactive: all assays above

ClC1=C(Cl)C2(Cl)C3C(Cl)C(Cl)CC3C1(Cl)C2(Cl)Cl (configuration not stated)
active: [5] 43.7 µM | [9] 50 µM | [10] 23.6 µM | [11] 2.31 µM
not listed: [3]
inactive: all other assays above

O=P1(N(CCCl)CCCl)NCCCO1 (configuration not stated)
not listed: [3]
inactive: all other assays above

Nc1ccc(Cl)cc1
not listed: [3]
inactive: all other assays above

OCC1CO1 (configuration not stated)
not listed: [3]
inactive: all other assays above

Cc1ccc([N+](=O)[O-])cc1C
not listed: [3]
inactive: all other assays above

O=[N+]([O-])c1ccccc1
not listed: [3]
inactive: all other assays above

c1cc2c3c(cccc3c1)CC2
not listed: [3]
inactive: all other assays above

CCOC(=O)c1ccccc1C(=O)OCC
not listed: [3]
inactive: all other assays above

O=C(O)C1C(C(=O)O)C2(Cl)C(Cl)=C(Cl)C1(Cl)C2(Cl)Cl (configuration not stated)
not listed: [3]
inactive: all other assays above

CCOP(=S)(OCC)SCSCC
not listed: [3]
inactive: all other assays above

Nc1ccc2ccccc2c1
active: [9] 50 µM | [17] 29.8 µM
not listed: [3]
inactive: all other assays above

CCC(C)(C)c1ccc(O)cc1
not listed: [3]
inactive: all other assays above

CCNc1nc(Cl)nc(NC(C)(C)C)n1
active: [11] 17.4 µM
not listed: [3]
inactive: all other assays above

ClC(Cl)c1ccccc1
not listed: [3]
inactive: all other assays above

Cc1cccc(N)c1
inactive: all assays above

CN(C)C(=O)Cl
not listed: [3]
inactive: all other assays above
